Compounds with a hit are over-represented: about 2.2% of the library has one in this group of screens.
SUMO Mot1 rescue: SUMOylation pathway inhibition by Mot1-301 growth rescue | S. cerevisiae Mot1-301 growth rescue, ATP luminescence, 38.5C; percent above DMSO median, 100 means doubled | growth rescue, % at 18.8 µM | 320,000 compounds, 1% hits;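 active means every valid replicate shows activation above 250% relative to neutral control wells; inactive means the rest, any valid replicate at or below 250%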;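 further: OY570 slx delta 5 strain wells were the positive control but not used for scaling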
p-CIP stab down: lowers stability of the mouse p/CIP coactivator protein; Q05BA5; F442A p/CIP-EGFP cells, EGFP fluorescence, 16 h; decrease of EGFP signal, % at 10 µM; 290,000 compounds, 0.01% hits;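 active means EGFP signal decrease of at least 30% at 10 µM or well 3 SD below plate mean, unless failing retest; inactive means the rest, including hits failing retest or dose response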
GASC-1 inh: blocks human GASC-1 demethylase activity | AID 2099 | inhibition, % at 2.35 µM | Q9H3R0 | 330,000 compounds, 0.069% hits | GST-JMJD2C(1-420) H3K9me3 demethylation, DELFIA europium;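 active means more than half of a compound's replicate wells show inhibition beyond 50%, single wells judged on their own value; inconclusive means some, but no more than half, of replicates pass 50% inhibition; inactive means no replicate passes 50% inhibition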;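 further: signal counts dimethyl H3K9 product captured on neutravidin plate; 0% = median of DMSO wells and 100% = 0.3 times that DMSO median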
PHOSPHO1 inh: PHOSPHO1 (human) inhibition; recombinant PHOSPHO1, absorbance phosphatase assay; inhibition, % at 13.3 µM; 290,000 compounds, 1.1% hits; in the data active means inhibition above about 60%
Target sequence (Q8TCT1 whole entry, looked up): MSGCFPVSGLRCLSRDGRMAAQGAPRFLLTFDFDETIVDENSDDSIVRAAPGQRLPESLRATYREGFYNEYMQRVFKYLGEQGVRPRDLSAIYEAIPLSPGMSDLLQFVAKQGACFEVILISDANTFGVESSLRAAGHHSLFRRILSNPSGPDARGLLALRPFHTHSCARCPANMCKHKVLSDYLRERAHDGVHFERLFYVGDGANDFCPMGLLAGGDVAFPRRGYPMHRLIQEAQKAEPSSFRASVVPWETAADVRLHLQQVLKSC
PvdQ inh: blocks Pseudomonas aeruginosa PvdQ acylase activity; purified PvdQ acylase, fluorescence plate reader; inhibition, % at 10 µM; 340,000 compounds, 0.063% hits; AID 488965; in the data active means inhibition above about 30%, passing the limit was not always enough; inconclusive means no clear call, values can overlap the other calls;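 further: 0% = vehicle neutral wells and 100% = reference inhibitor wells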
HDAC3 inh: blocks human histone deacetylase 3 | inhibition, % at 8.3 µM | 320,000 compounds, 0.15% hits | recombinant HDAC3, fluorogenic peptide/trypsin coupled, fluorescence | AID 2718 | O15379; in the data active means inhibition above about 26%, passing the limit was not always enough; inconclusive means no clear call, values can overlap the other calls
Numbers without * were called inactive; ? = inconclusive; / = no result shown.

SMILES	SUMO Mot1 rescue	p-CIP stab down	GASC-1 inh	PHOSPHO1 inh	PvdQ inh	HDAC3 inh
CC(NC(=O)Cn1cc(Br)c([N+](=O)[O-])n1)c1ccccc1 (centres undefined)	-17	6	1	25	-9	-2
Cc1ccc(C)n1-c1nc(=S)[nH][nH]1	0	-4	0	102*	5	2
CCN(CC)C(=O)c1ncn(C)c1C(=O)N(CC)CC	0	/	-4	/	-9	4
CCn1c(SCC(=O)Nc2nccs2)nnc1-c1ccccc1	4	-6	9	-2	8	-3
C=CCn1c(-c2cc(Cl)ccc2OC)n[nH]c1=S	1	-1	-7	92*	-20	4
CC1(C)Cc2ccccc2-c2n[nH]c(=S)n21	9	-1	-5	96*	-6	8
CCC(C)C(=O)Nc1nc(C)c(-c2csc(Nc3cc(Cl)ccc3OC)n2)s1 (centres undefined)	11	-2	2	91*	-18	7
FC(F)(F)c1cnc(Oc2ccccc2-c2nnco2)c(Cl)c1	3	0	5	22	-9	1
CC(C)(C)c1ccc(OCC(O)CSc2ncn[nH]2)cc1 (centres undefined)	22	-2	-18	80*	-12	14
O=[N+]([O-])c1cccc(/C=C/C=N/Nc2nc(N3CCCCC3)nc(N3CCCCC3)n2)c1	/	-6	4	-23	-4	-3
COc1ccc(-c2nc(SCC(=O)NCc3ccco3)c(-c3ccccc3)[nH]2)cc1OC	-8	-8	-15	63*	-6	5
Cc1ccsc1/C=C(\C#N)C(=O)NC1CCS(=O)(=O)C1 (centres undefined)	6	-1	17	2	11	8
COc1cc(/C=C2\SC(=O)N(CC(=O)Nc3cccc(C)c3)C2=O)cc([N+](=O)[O-])c1O	/	-4	/	62*	-7	/
O=C(Nc1ccccc1)c1ccc2c(c1)OCCO2	-21	-11	4	4	-9	-6
Cc1nc(N)sc1-c1csc(NCc2ccccc2)n1	-2	-10	-43	67*	-12	10
CCc1nc(SCC(=O)NC2CC2)c2c(C)c(C)sc2n1	23	-3	19	4	-10	3
O=C(CSc1nnc(C2CCCCC2)n1Cc1ccccc1)NCc1ccco1	3	-2	-1	76*	6	11
COc1ccc(OCC(=O)Nc2ccc(S(=O)(=O)N3CCCC3)cc2)cc1	14	1	2	40	5	3
CCCn1cnc2c(N)c(C)c(C)cc21	105	-2	12	73*	-16	2
CC(C)c1cc(=O)n2[nH]c(SCc3ccccc3)nc2n1	-2	2	7	63*	-11	4
S=C1NCN(C2CCCCC2)CN1c1ccccc1	-15	-9	-1	-13	3	-6
CN1CCN(C(=O)c2ccc(CS(=O)(=O)c3c(Cl)cccc3Cl)o2)CC1	-14	-9	5	4	5	11
CC(NS(C)(=O)=O)C(c1cccs1)N1CCN(c2ccc(F)cc2)CC1 (centres undefined)	33	-12	2	0	-6	10
COCCN(CC(=O)Nc1cccc(C)c1C)C(=O)c1ccc2ccccc2n1	/	/	/	/	-7	/
O=c1c(-c2ccco2)[n+]([O-])c2ccccc2n1OCc1ccccc1[N+](=O)[O-]	4	0	-23	-61	-8	7
SMILES	SUMO Mot1 rescue	p-CIP stab down	GASC-1 inh	PHOSPHO1 inh	PvdQ inh	HDAC3 inh
COC(=O)C(Cc1ccccc1)NC(=O)COc1ccc(C(C)(C)C)cc1 (centres undefined)	13	9	61*	0	-13	14
CC(NS(=O)(=O)c1cccc(C(=O)NCc2ccncc2)c1)c1ccccc1 (centres undefined)	1	/	6	/	-6	-5
O=C(COC(=O)/C=C/c1ccccc1Cl)NC1CCCC1	8	/	9	/	-9	1
COC(=O)C1Cc2c([nH]c3ccccc23)CN1C(C)=O (centres undefined)	-4	3	-7	16	8	1
CN1C(C(=O)c2ccccc2)=C(N)c2ccccc2S1(=O)=O	171	1	-3	64*	-1	4
Cc1n[nH]c(=O)c2c(NC(=O)CSc3c(Cl)cccc3Cl)oc(C)c12	0	/	4	/	-9	11
Cc1ccc(O)c(-c2cc(-c3cccc(Br)c3)n[nH]2)c1	280*	-3	-1	-10	-9	-7
CCOC(=O)c1c(-c2ccc(F)cc2)csc1NC(=O)c1c(-c2ccccc2)noc1C	719*	-3	1	-2	-11	-4
CC(=O)Nc1cccc(NC(=O)Cc2cccs2)c1	7	0	-8	19	19	2
CN(CCc1ccccn1)C(=O)CCC1CCCN(C(=O)c2ccsc2)C1 (centres undefined)	14	-2	0	61*	-10	-2
CCC(NC(=O)Nc1nnc(C(F)(F)F)s1)(C(F)(F)F)C(F)(F)F	-30	30*	7	15	-20	9
CCCN1C=CC(=C/C=C(\C#N)C(=O)OCC)C=C1	-18	-182	-7	26	/	30*
CC(=O)Nc1ccc(C(=O)CSc2nc3ccccc3n2CC(=O)N2CCCC2)cc1	-23	-7	77	71*	0	67*
S=c1[nH]nc(-c2ccc3ccccc3n2)o1	-14	-6	2	89*	-16	1
CC(=O)Nc1ccc(Sc2ncccc2C(=O)Nc2ccc(F)cc2)cn1	-8	8	-2	62*	-11	0
CSc1nncc(/C(C)=N\Nc2ccccc2)n1	297*	5	8	14	1	7
COc1ccccc1OCC(=O)Nc1nnc(-c2ccco2)s1	/	-12	-22	74*	5	/
Clc1ccc(Sc2oc(/C=N/n3cnnc3)cc2Br)cc1	91	-7	/	84*	-10	6
Cc1snc(SCC(=O)c2ccc([N+](=O)[O-])cc2)c1C#N	/	-4	/	72*	-3	/
